Values joined by “and” are separate entries in the source; they are usually repeats but may differ in a detail not shown here. Equal values may be shown once. Inconclusive results are not listed. More than one record can exist for a structure, and the calls need not agree. Active and inactive are the calls of the source.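 How the source made its calls, unless noted: active means normalized viability below 100% at a tested concentration; inactive means the rest.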
What was measured:
[1] = tested on: Aerobactin synthetase IucA (Klebsiella pneumoniae); assay: inhibition of K. pneumoniae IucA enzyme – biochemical, Tocris library, absorbance (AID 1345561; call rule not given here;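 further: 100% = enzyme without compound and 0% = no enzyme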); settings: purified IucA enzyme assay, absorbance (OD) read-out; stronger effect = lower value;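 tested at 8 µM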
[2] = viability loss in pontine glioma line – cell-based, SU-DIPG-XVII, MIPE5.0, CellTiter-Glo, qHTS, dose response (AID 1347060; cut-off not given, nearly all actives have AC50 up to about 26 µM;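 on AC50: cells exposed to compound for 48 hours before viability readout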); settings: CellTiter-Glo ATP luminescence
[3] = viability loss in pontine glioma line – cell-based, SU-DIPG-XIII, MIPE4.0, CellTiter-Glo, qHTS, dose response (AID 1347061; cut-off not given, nearly all actives have AC50 up to about 37 µM;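 further: cells exposed to compound for 48 hours before readout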); settings: CellTiter-Glo ATP luminescence
[4] = viability loss in pontine glioma line – cell-based, JHH-DIPG-1, MIPE4.0, CellTiter-Glo, qHTS, dose response (AID 1347062; cut-off not given, nearly all actives have AC50 up to about 27 µM;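 on AC50: cells exposed to compound for two days before readout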); settings: JHH-DIPG-1 viability, CellTiter-Glo ATP luminescence
[5] = viability loss in pontine glioma line – cell-based, SU-DIPG-IV, MIPE4.0, CellTiter-Glo, qHTS, dose response (AID 1347063; cut-off not given, nearly all actives have AC50 up to about 30 µM;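 further: compound exposure lasted 48 hours before the viability readout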); settings: CellTiter-Glo ATP luminescence
[6] = viability loss in pontine glioma line – cell-based, SU-DIPG-XIII, MIPE5.0, CellTiter-Glo, qHTS, dose response (AID 1347064; cut-off not given, nearly all actives have AC50 up to about 23 µM;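 on AC50: cells exposed to compound for 48 hours before the viability read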); settings: CellTiter-Glo ATP luminescence
[7] = viability loss in pontine glioma line – cell-based, SU-DIPG-XXV, MIPE5.0, CellTiter-Glo, qHTS, dose response (AID 1347065; cut-off not given, nearly all actives have AC50 up to about 26 µM;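 further: cells exposed to compound for 48 hours before ATP readout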); settings: CellTiter-Glo ATP luminescence
[8] = growth inhibition of DIPG cells – cell-based, MIPE4.0 library, CellTiter-Glo luminescence, qHTS (AID 1347066; cut-off not given, nearly all actives have AC50 up to about 30 µM;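 further: cells exposed to compound for 48 hours before readout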); settings: SU-DIPG-VI viability, CellTiter-Glo ATP luminescence
[9] = JHH-DIPG-1 glioma cell viability, MIPE5.0 library, CellTiter-Glo luminescence, qHTS (AID 1347067; cut-off not given, nearly all actives have AC50 up to about 26 µM;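 further: cells exposed to compound for 48 hours before readout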); settings: JHH-DIPG-1 glioma viability, CellTiter-Glo ATP luminescence
[10] = growth inhibition of DIPG cells – cell-based, MIPE5.0 library, qHTS (AID 1347068; cut-off not given, nearly all actives have IC50 up to about 30 µM;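 on IC50: cells exposed to compound for 48 hours before viability readout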); settings: SU-DIPG-XXV viability
[11] = viability loss with induced miR-34 in A549 – imaging, A549 dox-inducible miR-34, nuclei and caspase counts, primary screen (AID 1347080;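 active means compounds whose cell count with miR-34 switched on is under 0.7 times the count with it off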); settings: A549 miR-34 inducible, Hoechst nuclei count, 48 h
[12] = compounds altering HSF1 focus formation in cells – imaging, Selleck Cancer Library (AID 1347162; in the data active means plate-normalised HSF1 focus index below about 0.46); settings: human cells, HSF1 nuclear foci imaging, at 10 µM; SSMD: measured here: HSF1 foci SSMD mean; cell count: measured here: cell number; plate-normalised HSF1 focus index: stronger effect = lower value
[13] = galactose survival enhancers in mitochondrial complex I cybrids – cell-based, galactose medium, ATP luminescence, primary screen (AID 1645843;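 active means z-score of at least 1.8 in each of two replicates, scored against plate mean and spread of sample wells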;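 further: positive z means more ATP and so rescue of galactose-driven cybrid death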); settings: complex I mutant cybrid cells, 72 h, stronger effect = higher value
[14] = blockers of polyQ-driven CASP3 activation – cell-based (AID 1583); settings: polyglutamine-induced caspase-3 activation, cell assay; stronger effect = higher value;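 tested at 10 µM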
[15] = yeast 75Q aggregation reduction – 75Q-TubU reporter (AID 1593); settings: Yeast 75Q polyglutamine aggregation reporter
[16] = EMT-state selective cytotoxicity in co-culture – imaging, PC-3E GFP, TEM4-18 mCherry, primary screen (AID 1345086;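 active means compounds killing one labelled cell type while sparing the other, by normalised counts and ratio limits, not self-fluorescent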;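 further: cells exposed to compound for 72 h before imaging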;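 on red/green cell ratio (normalised): normalised mesenchymal count divided by normalised epithelial count so high means epithelial killing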); settings: PC-3E GFP / TEM4-18 mCherry co-culture, imaging cell counts, at 1 µM
[17] = MELAS cybrid and Rieske KO viability enhancers – cell-based, MELAS cybrids, Rieske KO mouse fibroblasts, CellTiter-Glo, primary screen (AID 1508586;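 active means mean z-score across replicates of 1.96 or higher in either the MELAS or the Rieske mutant cell line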;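 further: z relative to plate mean and SD of compound and empty wells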); settings: low glucose
[18] = P. berghei load reduction in hepatocytes – cell-based, HepG2, luciferase luminescence, HepG2 viability, primary screen (AID 624349; in the data active means parasite load remaining mostly below about 12%, no sharp cut-off; inactive means mostly above about 10%;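 further: 100% = mean of DMSO negative control wells on the same plate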); settings: P. berghei liver stage in HepG2, luciferase luminescence, concentration not given here; parasite load remaining: stronger effect = lower value; viability: measured here: HepG2 viability without parasites
[19] = drug combination growth inhibition, ovarian cancer – cell-based, oncology-focused library, rucaparib conditional, profiling panel (AID 1508598); settings: patient-derived ovarian cancer cells, CellTiter-Glo viability, 144 h, stronger effect = lower value
[20] = stronger effect = lower value, cell number ratio, induced over uninduced
[21] = measured here: relative caspase fold change +Dox/-Dox
[22] = measured here: total cells with miR-34 induction, stronger effect = lower value
[23] = measured here: total cells without miR-34 induction
[24] = MELAS cybrid survival, CellTiter-Glo 48 h, stronger effect = higher value
[25] = Rieske KO mouse fibroblast survival, CellTiter-Glo 72 h

O=C1C(Cl)=C(NCCN2CCOCC2)C(=O)c2ncccc21
inactive: remaining activity [1] 118% | fold change [11, 20] 0.881 | plate-normalised HSF1 focus index [12] 1.4 | z-score [13] -0.82
6.65: SSMD [12]
1390: cell count [11, 22]
1.4: fold change [11, 21]
6880: cell count [12]
active: AC50 [2] 8.33 µM | AC50 [3] 6.62 µM | AC50 [4] 3.32 µM | AC50 [5] 4.69 µM | AC50 [6] 3.32 µM | AC50 [7] 6.61 µM | AC50 [8] 2.64 µM | AC50 [9] 4.68 µM | IC50 [10] 18.6 µM
1580: cell count [11, 23]

C1CCN2C[C@H]3C[C@H](CN4CCCC[C@@H]34)[C@H]2C1
-43.7%: inhibition [14]
1.19: normalised cell number ([16]; measured here: mesenchymal TEM4-18 mCherry cell survival)
1.18: score [15] | normalised cell number ([16]; measured here: epithelial PC-3E GFP cell survival)
inactive: red/green cell ratio (normalised) ([16]; actives lie on both sides, counts scaled to control wells, 1 = unselective) 1.01

CCOC(=O)C1=C(C)NC(=S)NC1c1cccc(O)c1 (stereo not given)
1 and 0.625: fold change [11, 21]
2900 and 8090: cell count [11, 22]
3060 and 7690: cell count [11, 23]
inactive: remaining activity [1] 109% | outcome [2] | outcome [3] | outcome [6] | outcome [8] | outcome [9] | outcome [10] | fold change [11, 20] 0.947 and 1.05 | z-score [13] 0.085

O=C1NC(=O)C(c2ccccc2[N+](=O)[O-])=C1Nc1ccc(O)c(Cl)c1
inactive: remaining activity [1] 112% | outcome [2] | outcome [3] | outcome [4] | outcome [5] | outcome [6] | outcome [9] | outcome [10] | fold change [11, 20] 1 and 1.09 and 0.982 | z-score [17, 24] -0.406 | z-score [13] 1.65 and 0.35
0.723: z-score [17, 25]

CS(=O)c1ccc(-c2nc(-c3ccc(F)cc3)c(-c3ccncc3)[nH]2)cc1 (stereo not given)
2.53: SSMD [12]
1.98 (inactive) and 3.42 (active): z-score [13]
active: AC50 [4] 15.2 µM | AC50 [5] 48.1 µM
inactive: parasite load remaining [18] 28.5% | remaining activity [1] 113% and 119% | outcome [2] | outcome [6] | outcome [8] | plate-normalised HSF1 focus index [12] 1.16 | z-score [17, 24] -0.617 | viability ([19]; at 0.000305 µM, OCI-C5x cells, with rucaparib 10 µM, 100% = cells with rucaparib alone) 128% | viability ([19]; at 0.000305 µM, OCI-C5x cells, without rucaparib) 139% | viability ([19]; at 0.000305 µM, OCI-P5x cells, with rucaparib 20 µM, 100% = cells with rucaparib alone) 109% | viability ([19]; at 0.000305 µM, OCI-P5x cells, without rucaparib) 111% | viability ([19]; at 0.00122 µM, OCI-C5x cells, with rucaparib 10 µM, 100% = cells with rucaparib alone) 123% | viability ([19]; at 0.00122 µM, OCI-C5x cells, without rucaparib) 135% | viability ([19]; at 0.00122 µM, OCI-P5x cells, with rucaparib 20 µM, 100% = cells with rucaparib alone) 103% | viability ([19]; at 0.00122 µM, OCI-P5x cells, without rucaparib) 107% | viability ([19]; at 0.00488 µM, OCI-C5x cells, with rucaparib 10 µM, 100% = cells with rucaparib alone) 134% | viability ([19]; at 0.00488 µM, OCI-C5x cells, without rucaparib) 139% | viability ([19]; at 0.00488 µM, OCI-P5x cells, with rucaparib 20 µM, 100% = cells with rucaparib alone) 108% | viability ([19]; at 0.00488 µM, OCI-P5x cells, without rucaparib) 111% | viability ([19]; at 0.0195 µM, OCI-C5x cells, with rucaparib 10 µM, 100% = cells with rucaparib alone) 128% | viability ([19]; at 0.0195 µM, OCI-C5x cells, without rucaparib) 145% | viability ([19]; at 0.0195 µM, OCI-P5x cells, with rucaparib 20 µM, 100% = cells with rucaparib alone) 108% | viability ([19]; at 0.0195 µM, OCI-P5x cells, without rucaparib) 108% | viability ([19]; at 0.0781 µM, OCI-C5x cells, with rucaparib 10 µM, 100% = cells with rucaparib alone) 127% | viability ([19]; at 0.0781 µM, OCI-C5x cells, without rucaparib) 164% | viability ([19]; at 0.0781 µM, OCI-P5x cells, with rucaparib 20 µM, 100% = cells with rucaparib alone) 108% | viability ([19]; at 0.0781 µM, OCI-P5x cells, without rucaparib) 112% | viability ([19]; at 0.313 µM, OCI-C5x cells, with rucaparib 10 µM, 100% = cells with rucaparib alone) 129% | viability ([19]; at 0.313 µM, OCI-C5x cells, without rucaparib) 159% | viability ([19]; at 0.313 µM, OCI-P5x cells, with rucaparib 20 µM, 100% = cells with rucaparib alone) 119% | viability ([19]; at 0.313 µM, OCI-P5x cells, without rucaparib) 111% | viability ([19]; at 1.25 µM, OCI-C5x cells, with rucaparib 10 µM, 100% = cells with rucaparib alone) 116% | viability ([19]; at 1.25 µM, OCI-C5x cells, without rucaparib) 166% | viability ([19]; at 1.25 µM, OCI-P5x cells, with rucaparib 20 µM, 100% = cells with rucaparib alone) 130% | viability ([19]; at 1.25 µM, OCI-P5x cells, without rucaparib) 108% | viability ([19]; at 5 µM, OCI-C5x cells, with rucaparib 10 µM, 100% = cells with rucaparib alone) 132% | viability ([19]; at 5 µM, OCI-C5x cells, without rucaparib) 161% | viability ([19]; at 5 µM, OCI-P5x cells, with rucaparib 20 µM, 100% = cells with rucaparib alone) 119% | viability ([19]; at 5 µM, OCI-P5x cells, without rucaparib) 113%
7460: cell count [12]
76.8%: viability [18]
0.991: z-score [17, 25]

N[C@H](CSC(c1ccccc1)(c1ccccc1)c1ccccc1)C(=O)O
1.4: fold change [11, 21]
8660: cell count [11, 23]
7800: cell count [11, 22]
inactive: remaining activity [1] 104% | outcome [2] | outcome [3] | outcome [4] | outcome [6] | outcome [8] | outcome [10] | fold change [11, 20] 0.901 | z-score [13] 0.555

O=C(O)C1CCCN(CCC=C(c2ccccc2)c2ccccc2)C1 (stereo not given)
9480 and 9430: cell count [11, 23]
1.12 and 1.07: fold change [11, 21]
inactive: remaining activity [1] 104% | outcome [2] | outcome [3] | outcome [4] | outcome [5] | outcome [6] | outcome [8] | outcome [9] | outcome [10] | fold change [11, 20] 0.98 and 0.952 | z-score [13] 0.12 and 0.13
9290 and 8980: cell count [11, 22]

O=C(O)c1ccc2cc(-c3ccc(O)c(C45CC6CC(CC(C6)C4)C5)c3)ccc2c1
1530: cell count [11, 23]
active: AC50 [2] 0.59 µM | AC50 [4] 5.26 µM | AC50 [5] 0.332 µM | AC50 [7] 3.32 µM | AC50 [9] 3.72 µM
6920: cell count [12]
inactive: remaining activity [1] 120% | fold change [11, 20] 1.3 | plate-normalised HSF1 focus index [12] 1.1 | z-score [13] -0.83
0.838: fold change [11, 21]
1.71: SSMD [12]
1990: cell count [11, 22]

COc1cccc(-c2cc(=O)c3ccccc3o2)c1N
1.33: z-score [17, 25]
inactive: parasite load remaining [18] 29.3% | remaining activity [1] 102% | outcome [2] | outcome [3] | outcome [4] | outcome [6] | outcome [7] | outcome [10] | z-score [17, 24] -0.498 | z-score [13] -0.045 and 0.145
68.4%: viability [18]

From PubChem BioAssay
